# Assay outcomes as filed in PubChem.
# Shown are actives, neighbours in structure and some others; about 7.2% of the full set was active somewhere.
# HEK293 viab: counter-screen for SNCA expression inhibitors: cell viability | HEK-293-SNCA-luc viability, GF-AFC fluorescence, 24 h | Potency, µM (series often up to 57.1 µM), for inactives: at the highest dose activity change, negative = cytotoxicity, usual class: cytotoxic | hit rate 0.12% among 150,000 | AID 1671193;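 further: 0% = DMSO-treated cells and -100% = medium-only wells without cells; nearly all actives have a fitted effect of over 30% in size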
#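 Cytotoxicity counterscreen: after 24 h compound treatment of genome-edited SNCA-luciferase HEK-293 cells, live-cell protease substrate GF-AFC read by fluorescence after 30 min; activity scaled between DMSO (0%) and medium-only (-100%), curves Hill-fitted.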
# 3T3 cytotox: cytotoxic compounds in NIH 3T3 cells; NIH 3T3 viability, CellTiter-Glo ATP luminescence, 48-72 h; Potency, µM (top dose mostly 96.7 µM), inactives show top-dose activity change, negative = cytotoxicity, actives largely listed as inhibitors; hit rate 4.3% among 94,000; further: nearly all actives have a fitted effect of over 55% in size
#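 NIH 3T3 cells at 400 cells/well received 23 nL of compound by pintool and were incubated 48 or 72 h at 37 °C. Viability was read as ATP-coupled CellTiter-Glo luminescence.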
# NPR1 antag: blocks ANP-stimulated signaling of human Npr1 receptor; P16066; HEK293 hNpr1 GloSensor cGMP, ANP-stimulated luminescence; Potency, µM (doses to about 46.3 µM), inactives show at the highest dose activity change, negative = inhibition, most hits filed as inhibitors; hit rate 1.6% among 76,000; calls by dose curve; further: nearly all actives have a fitted effect of over 60% in size
# Target sequence (P16066 whole entry, looked up): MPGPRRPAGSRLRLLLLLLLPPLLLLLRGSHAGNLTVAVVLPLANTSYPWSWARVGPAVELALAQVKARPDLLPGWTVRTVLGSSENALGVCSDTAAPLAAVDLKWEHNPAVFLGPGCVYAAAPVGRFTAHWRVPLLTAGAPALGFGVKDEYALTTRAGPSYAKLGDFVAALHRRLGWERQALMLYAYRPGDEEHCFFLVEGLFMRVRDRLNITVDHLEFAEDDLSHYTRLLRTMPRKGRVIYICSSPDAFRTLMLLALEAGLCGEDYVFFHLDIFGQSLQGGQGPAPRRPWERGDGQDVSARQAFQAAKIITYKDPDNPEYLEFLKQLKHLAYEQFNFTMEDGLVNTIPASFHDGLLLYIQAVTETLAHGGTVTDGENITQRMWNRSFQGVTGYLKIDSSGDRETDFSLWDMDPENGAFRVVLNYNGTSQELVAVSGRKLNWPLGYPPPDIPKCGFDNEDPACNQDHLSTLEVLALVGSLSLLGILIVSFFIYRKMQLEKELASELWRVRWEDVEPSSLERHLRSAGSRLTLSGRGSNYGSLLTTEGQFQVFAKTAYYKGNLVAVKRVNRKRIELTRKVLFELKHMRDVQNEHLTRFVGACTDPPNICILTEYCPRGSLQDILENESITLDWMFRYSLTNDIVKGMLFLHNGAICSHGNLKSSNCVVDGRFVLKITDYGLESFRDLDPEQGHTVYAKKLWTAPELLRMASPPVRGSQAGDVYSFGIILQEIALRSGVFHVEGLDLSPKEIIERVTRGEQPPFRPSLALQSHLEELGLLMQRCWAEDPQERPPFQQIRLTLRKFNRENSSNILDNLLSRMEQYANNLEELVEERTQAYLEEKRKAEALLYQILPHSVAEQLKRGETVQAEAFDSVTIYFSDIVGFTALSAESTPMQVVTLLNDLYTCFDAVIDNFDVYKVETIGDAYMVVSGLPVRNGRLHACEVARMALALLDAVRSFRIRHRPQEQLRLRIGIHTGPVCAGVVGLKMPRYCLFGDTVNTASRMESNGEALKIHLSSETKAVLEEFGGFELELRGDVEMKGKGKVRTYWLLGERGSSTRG
#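 HEK293 cells stably expressing human Npr1 and cGMP GloSensor pGS-40F, loaded 2 h with 2% GloSensor reagent, given compound 30 min at room temperature. Luminescence read before and 20 min after 0.1 nM hNppA.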
# SNCA expr inh: reduces expression of the alpha-synuclein gene | Potency, µM (highest dose often 57.2 µM), without a hit: at the highest dose activity change, negative = inhibition, actives largely listed as inhibitors | HEK-293 SNCA-luciferase knock-in, luminescence, 24 h | hit rate 0.17% among 140,000;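 further: plate controls were DMSO cells for no effect and cell-free wells for full effect; nearly all actives have a fitted effect of over 45% in size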
# Luciferase inh: blocks purified firefly luciferase enzyme activity; P08659; purified P. pyralis luciferase, luminescence, biochemical; Potency, µM (top dose mostly 115 µM), most hits filed as inhibitors; hit rate 2.5% among 76,000; further: nearly all actives have a fitted effect of over 65% in size
#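 Luminescence read by CCD imager after adding enzyme (10nM final) to wells holding compound, titrated in qHTS. Substrates 10uM each D-luciferin and ATP; buffer 50mM Tris acetate pH 7.5, 10mM Mg acetate, Tween-20, BSA.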
# HEK293 tox: HEK 293 cell cytotoxicity; AID 1345083; HEK 293 viability, ATP luminescence (CellTiter-Glo), 48-72 h; hit rate 6.6% among 94,000; Potency, µM (top dose mostly 115 µM), inactives show top-dose activity change, negative = cytotoxicity, actives largely listed as inhibitors; further: nearly all actives have a fitted effect of over 60% in size
#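 qHTS cytotoxicity; HEK 293, 250 cells/well; compound pinned; 48 or 72 hr, 37 degree Celsius, 5% CO2, 95% humidity; CellTiter-Glo, 10 min RT; luminescence (ATP).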
# Starred values were filed as active, the others as inactive; i = inactive; ? = inconclusive; . = not tested or not shown; [ ] = another dose, or the depositor's remark. Unless noted, the call rests on the fitted dose curve; in most records, active means well fitted curve in the direction sought with a large enough effect; inconclusive means small, poorly fitted or top-dose-only effect, or another doubt; inactive means no such curve, though single readings can be large; an effect the other way counts as inactive or inconclusive. Unless noted, on the % scale 0 is the no-effect control and ±100 the full control effect; potency means the concentration at half of the fitted maximal effect.
SMILES,HEK293 viab,3T3 cytotox,NPR1 antag,SNCA expr inh,Luciferase inh,HEK293 tox
CC(C)(Oc1nn(Cc2cccc(Cl)c2)c2ccccc12)C(=O)N1CCOCC1,-26%[87.6 µM],?,?,?,i,89µM*
CCOc1ccccc1CN1CCC2(CCN(C(=O)C(C)(C)C)CC2)Oc2ccccc21,-19%,32µM*,5%,?,i,40µM*
Cc1ccccc1Cc1c(C)nc2c(C(=O)NCCc3noc(-c4cccnc4)n3)cnn2c1C,-13%,?,.,-11%,.,89µM*
CNCc1ccccc1-c1ccccc1,1%[87.6 µM],-31%[174 µM],.,5%[87.6 µM],.,-29%[230 µM]
c1ccc(CN2Cc3[nH]cnc3C[C@H]2c2nc(-c3ccccc3)no2)cc1,-27%[87.6 µM],?,-17%[70.6 µM],29%[87.6 µM],i,71µM*
COc1ccc(C(=O)NC[C@H]2Cn3c(-c4ccc(F)cc4)cnc3CO2)cc1,?,?,?,25%[87.6 µM],i,?
CCCC(=O)Nc1cc(-c2cccnc2)nn1-c1ccccc1,0%[87.6 µM],-2%[138 µM],.,-8%[87.6 µM],.,-5%[172 µM]
Cc1csc(Nc2ccc3c(n2)CN(Cc2ccc(F)cc2)C(=O)CO3)n1,?,?,?,-7%[87.6 µM],i,8.9µM*
Cc1ccc(Nc2ccnc(N3CCCC(C(=O)NCCc4ccc(F)cc4)C3)n2)cc1 (stereo unspecified),2%[12.5 µM],32µM*,.,-2%,.,32µM*
COc1ccc(CN2CC3(COCC2=O)CN(c2ccccc2)C3)cc1F,9%[87.6 µM],?,-18%[70.6 µM],-6%[87.6 µM],i,?
O=C(O)CCn1ncc2cc(OC3CCN(C(=O)OC4CCCC4)CC3)ccc21,-4%[87.6 µM],?,1%[70.6 µM],-1%[87.6 µM],?,-13%[172 µM]
O=C(Nc1cccc(C(F)(F)F)c1)c1nc2c(o1)CCN(Cc1cnc[nH]1)CC2,1%[87.6 µM],?,-9%[70.6 µM],3%[87.6 µM],40µM*,?
CC(C)C[C@H](CC(=O)NO)C(=O)N[C@@H](Cc1ccc2ccccc2c1)C(=O)N[C@@H](C)C(=O)NCCN,-29%,.,.,.,.,.
CC(=O)NCCNC[C@@H]1C=C(C)[C@H](Cc2nnc(-c3ccccc3)o2)C[C@H]1C(C)C,?,89µM*,1%[70.6 µM],-17%[87.6 µM],i,56µM*
Cc1ccccc1C(=O)N1CCC(N2C(=O)c3c(c(C)nn3-c3ccccc3)C2C)C1 (stereo unspecified),.,?,.,.,.,45µM*
Cc1ccccc1Nc1n[nH]c(C(O)c2ccc3c(c2)CCO3)n1 (stereo unspecified),1%[87.6 µM],?,-5%[70.6 µM],-17%[87.6 µM],i,?
CN(C)c1cccc(C(=O)NCC2CCN(c3cc(-c4ccccc4)[nH]n3)CC2)c1,-1%,?,-15%,85%,16µM*,?
O=C(c1cccc(Cl)c1)N1CCC(C(=O)N2CCC(N3CCCC3=O)CC2)CC1,3%,-18%,.,-5%,.,-5%
COC(=O)NC1CCN(Cc2ccc(-c3ccsc3)cc2)C1 (stereo unspecified),?,?,.,45%[87.6 µM],.,100µM*
Cc1cccc(OC[C@H]2C[C@@H](NC(=O)c3ccccc3)[C@H](O)[C@@H]2O)n1,2%[87.6 µM],-21%[174 µM],1%[70.6 µM],-4%[87.6 µM],i,-6%[172 µM]
CCN(C(=O)c1c(O)c2c(Cl)cccc2n(C)c1=O)c1ccccc1,?,.,.,5.4µM*,.,.
O=C([C@@H]1C[C@H](F)CN1S(=O)(=O)Cc1ccc(Cl)cc1)N1CCc2ccccc2C1,?,16µM*,?,?,i,?
